Test results as given in PubChem BioAssay.
Results filed as inconclusive are left out. For some assays here: Potency and affinity values are given separately. Active and inactive are the calls of the source. Unless noted, how the calls were made is not given here.

How the values were obtained:
[1] = target: Calcium-dependent protein kinase 1 (Plasmodium falciparum (isolate 3D7)) (UniProt P62344); experiment: PfCDPK1 kinase inhibitors, biochemical, TCAMS library (AID 1159585; cut-off not given, nearly all actives have IC50 up to about 0.98 µM;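 further: inhibitors leave more ATP so luminescence rises with inhibition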); settings: recombinant PfCDPK1, Kinase-Glo ATP depletion luminescence
[2] = target: Plasmodium falciparum protein kinase 6 (PK6, PF3D7_1337100) (UniProt Q8IDW1); experiment: PfPK6 kinase inhibitors, biochemical, TCAMS library (AID 1159586); settings: recombinant PfPK6, Kinase-Glo ATP depletion luminescence
[3] = target: Protein kinase 7 (PK7), Plasmodium falciparum 3D7 (PF3D7_0213400) (UniProt Q7YTF7); experiment: inhibition of Plasmodium PK7 catalytic activity – biochemical, TCAMS antimalarial set, Kinase-Glo luminescence (AID 1159587); settings: recombinant PfPK7, Kinase-Glo ATP depletion luminescence
[4] = target: Calcium-dependent protein kinase 4 (Plasmodium falciparum (isolate 3D7)) (UniProt Q8IBS5); experiment: PfCDPK4 kinase inhibitors, biochemical, TCAMS library (AID 1159588; cut-off not given, nearly all actives have IC50 up to about 0.91 µM); settings: recombinant PfCDPK4, Kinase-Glo ATP depletion luminescence
[5] = target: ATP-dependent translocase ABCB1 (Homo sapiens) (UniProt P08183); experiment: P-glycoprotein substrate transport blockade – cell-based (AID 377; in the data active means fluorescence slope change above about 50%); settings: MDR1-expressing cells, fluorescent substrate accumulation slope; active compounds read high; concentration not given here
[6] = target: 6-phosphogluconate dehydrogenase, decarboxylating (Homo sapiens) (UniProt P52209); experiment: inhibition of human phosphogluconate dehydrogenase – biochemical, recombinant enzyme, NADPH absorbance, primary screen (AID 1159550;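 active means at least 20% inhibition of 6-phosphogluconate dehydrogenase activity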); settings: recombinant 6PGD, NADPH absorbance 341 nm; at 10 µM; active compounds read high
6-phosphogluconate dehydrogenase, decarboxylating (Homo sapiens), sequence (P52209 whole entry, looked up): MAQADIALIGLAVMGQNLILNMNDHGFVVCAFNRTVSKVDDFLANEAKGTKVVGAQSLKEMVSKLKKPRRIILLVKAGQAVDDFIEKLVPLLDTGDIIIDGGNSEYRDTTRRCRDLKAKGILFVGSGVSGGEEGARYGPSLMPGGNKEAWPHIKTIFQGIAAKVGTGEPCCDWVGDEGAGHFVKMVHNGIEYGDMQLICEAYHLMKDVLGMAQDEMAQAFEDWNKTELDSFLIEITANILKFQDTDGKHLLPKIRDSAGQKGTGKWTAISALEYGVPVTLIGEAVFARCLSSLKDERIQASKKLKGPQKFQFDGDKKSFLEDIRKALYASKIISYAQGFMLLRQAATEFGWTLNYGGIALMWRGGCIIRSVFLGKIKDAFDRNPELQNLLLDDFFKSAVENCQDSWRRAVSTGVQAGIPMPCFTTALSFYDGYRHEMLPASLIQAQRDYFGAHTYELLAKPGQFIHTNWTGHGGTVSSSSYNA

Plasmodium falciparum protein kinase 6 (PK6, PF3D7_1337100), sequence (Q8IDW1 1-305): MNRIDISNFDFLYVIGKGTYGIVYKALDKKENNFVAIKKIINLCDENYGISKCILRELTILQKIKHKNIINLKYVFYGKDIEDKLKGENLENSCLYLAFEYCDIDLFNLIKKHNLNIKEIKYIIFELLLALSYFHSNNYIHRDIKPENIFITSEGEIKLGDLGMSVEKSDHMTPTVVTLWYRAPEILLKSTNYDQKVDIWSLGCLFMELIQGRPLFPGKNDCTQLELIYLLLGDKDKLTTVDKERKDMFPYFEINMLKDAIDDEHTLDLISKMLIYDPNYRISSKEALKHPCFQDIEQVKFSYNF
Calcium-dependent protein kinase 1 (Plasmodium falciparum (isolate 3D7)), sequence (P62344 whole entry, looked up): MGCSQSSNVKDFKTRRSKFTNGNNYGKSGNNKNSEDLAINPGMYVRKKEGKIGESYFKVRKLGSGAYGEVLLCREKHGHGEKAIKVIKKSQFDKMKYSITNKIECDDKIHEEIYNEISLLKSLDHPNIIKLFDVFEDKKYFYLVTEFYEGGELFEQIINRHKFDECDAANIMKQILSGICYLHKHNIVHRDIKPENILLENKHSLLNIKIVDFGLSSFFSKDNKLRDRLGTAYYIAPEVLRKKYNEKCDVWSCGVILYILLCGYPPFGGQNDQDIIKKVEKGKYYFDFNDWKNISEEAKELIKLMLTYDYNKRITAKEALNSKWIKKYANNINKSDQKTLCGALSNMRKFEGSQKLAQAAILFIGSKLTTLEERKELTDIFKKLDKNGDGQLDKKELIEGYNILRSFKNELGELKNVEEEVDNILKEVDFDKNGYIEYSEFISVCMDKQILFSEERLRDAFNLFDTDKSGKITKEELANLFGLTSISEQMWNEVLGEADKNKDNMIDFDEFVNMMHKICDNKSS
Calcium-dependent protein kinase 4 (Plasmodium falciparum (isolate 3D7)), sequence (Q8IBS5 whole entry, looked up): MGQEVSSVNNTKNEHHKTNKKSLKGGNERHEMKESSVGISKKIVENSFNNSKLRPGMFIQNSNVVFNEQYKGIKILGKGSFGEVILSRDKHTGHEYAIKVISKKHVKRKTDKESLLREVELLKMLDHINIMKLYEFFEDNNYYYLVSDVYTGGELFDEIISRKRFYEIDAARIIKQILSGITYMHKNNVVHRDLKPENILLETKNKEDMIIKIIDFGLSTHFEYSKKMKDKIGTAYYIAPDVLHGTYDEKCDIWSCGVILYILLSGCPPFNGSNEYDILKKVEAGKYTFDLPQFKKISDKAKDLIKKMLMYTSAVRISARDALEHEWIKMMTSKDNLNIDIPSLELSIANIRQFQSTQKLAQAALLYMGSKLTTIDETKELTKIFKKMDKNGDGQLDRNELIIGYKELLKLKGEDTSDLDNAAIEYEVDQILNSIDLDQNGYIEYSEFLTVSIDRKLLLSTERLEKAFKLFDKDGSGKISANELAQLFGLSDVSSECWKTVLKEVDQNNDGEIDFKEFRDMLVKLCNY
Protein kinase 7 (PK7), Plasmodium falciparum 3D7 (PF3D7_0213400), sequence (Q7YTF7 1-343): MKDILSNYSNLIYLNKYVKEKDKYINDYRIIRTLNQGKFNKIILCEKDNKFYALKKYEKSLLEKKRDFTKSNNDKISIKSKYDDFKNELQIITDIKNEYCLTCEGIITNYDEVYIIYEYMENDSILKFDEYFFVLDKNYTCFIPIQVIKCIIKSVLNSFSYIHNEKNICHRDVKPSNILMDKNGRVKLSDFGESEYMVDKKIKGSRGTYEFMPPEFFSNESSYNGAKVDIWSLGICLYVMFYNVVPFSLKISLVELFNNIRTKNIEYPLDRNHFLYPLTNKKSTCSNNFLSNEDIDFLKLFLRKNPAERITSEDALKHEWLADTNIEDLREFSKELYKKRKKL
ATP-dependent translocase ABCB1 (Homo sapiens), sequence (P08183 whole entry, looked up): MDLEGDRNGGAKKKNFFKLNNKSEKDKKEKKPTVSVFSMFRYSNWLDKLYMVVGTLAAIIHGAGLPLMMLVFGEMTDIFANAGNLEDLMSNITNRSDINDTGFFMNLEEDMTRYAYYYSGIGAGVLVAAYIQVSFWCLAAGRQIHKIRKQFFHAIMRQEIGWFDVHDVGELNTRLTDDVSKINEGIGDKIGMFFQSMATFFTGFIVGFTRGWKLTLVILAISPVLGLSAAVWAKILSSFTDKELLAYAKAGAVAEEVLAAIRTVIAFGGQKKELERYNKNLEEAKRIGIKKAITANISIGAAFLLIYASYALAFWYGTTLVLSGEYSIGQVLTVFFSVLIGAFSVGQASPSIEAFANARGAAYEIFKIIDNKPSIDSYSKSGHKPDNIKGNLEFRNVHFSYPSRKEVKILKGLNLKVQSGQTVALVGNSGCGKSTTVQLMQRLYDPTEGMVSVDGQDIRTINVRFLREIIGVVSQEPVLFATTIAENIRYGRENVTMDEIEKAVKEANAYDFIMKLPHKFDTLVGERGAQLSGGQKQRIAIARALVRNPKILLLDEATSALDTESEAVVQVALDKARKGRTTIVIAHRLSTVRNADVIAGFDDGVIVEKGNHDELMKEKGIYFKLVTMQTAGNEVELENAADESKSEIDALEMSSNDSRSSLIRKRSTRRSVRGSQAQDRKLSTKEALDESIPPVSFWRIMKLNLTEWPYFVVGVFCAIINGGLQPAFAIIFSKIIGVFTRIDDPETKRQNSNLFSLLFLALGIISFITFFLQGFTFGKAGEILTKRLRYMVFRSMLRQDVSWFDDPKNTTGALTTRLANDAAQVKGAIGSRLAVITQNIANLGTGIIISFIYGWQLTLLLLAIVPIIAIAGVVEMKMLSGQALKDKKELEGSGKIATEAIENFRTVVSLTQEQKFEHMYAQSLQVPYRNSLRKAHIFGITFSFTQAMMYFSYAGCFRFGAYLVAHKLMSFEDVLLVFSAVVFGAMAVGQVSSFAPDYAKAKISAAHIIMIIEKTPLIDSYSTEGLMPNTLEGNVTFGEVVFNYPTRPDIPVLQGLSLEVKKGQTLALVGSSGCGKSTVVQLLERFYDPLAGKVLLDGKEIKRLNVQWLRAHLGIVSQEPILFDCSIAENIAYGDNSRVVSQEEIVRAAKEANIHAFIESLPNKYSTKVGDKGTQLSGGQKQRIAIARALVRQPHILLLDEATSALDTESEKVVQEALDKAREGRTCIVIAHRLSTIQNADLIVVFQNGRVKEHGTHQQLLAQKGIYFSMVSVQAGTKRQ

O=[N+]([O-])c1ccc(/C=N/O)nc1
inactive: outcome [1] | outcome [2] | outcome [3] | outcome [4]

c1cc2nc(CCCCc3nc4ccc(C5=N[C@@H]6CCCC[C@@H]6N5)cc4[nH]3)[nH]c2cc1C1=N[C@@H]2CCCC[C@@H]2N1
inactive: outcome [1] | outcome [2] | outcome [3] | outcome [4]

CC[C@@H]([C@H](CC(C)C)C(=O)N[C@@H](CCCCNC(=O)OCc1ccccc1)C(=O)Nc1ccccn1)N(O)C=O
inactive: outcome [1] | outcome [2] | outcome [3] | outcome [4]

CC1CCC(C[C@H](C(=O)N[C@@H](CCC(=O)N2CCCCC2)C(=O)Nc2nccs2)[C@H](C(C)C)N(O)C=O)CC1 (some centres undefined)
inactive: outcome [1] | outcome [2] | outcome [3] | outcome [4]

CN(C)c1nc(N/N=C/c2cc(Cl)ccc2O)nc(Nc2ccc(F)cc2)n1
inactive: outcome [1] | outcome [2] | outcome [3] | outcome [4]

CCC[C@@H]([C@H](CC(C)C)C(=O)N[C@@H](CCCCNC(=O)OCc1ccccc1)C(=O)Nc1ncccn1)N(O)C=O
inactive: outcome [1] | outcome [2] | outcome [3] | outcome [4]

COc1ccc2nc(/N=C(\N)NC(=O)Nc3ccccc3)nc(C)c2c1
inactive: outcome [1] | outcome [2] | outcome [3] | outcome [4]

CO[C@H](C)[C@H](NC(=O)[C@@H](CC(C)C)[C@H](CCC(F)(F)F)N(O)C=O)C(=O)Nc1nccs1
inactive: outcome [1] | outcome [2] | outcome [3] | outcome [4]

CO[C@@H]1[C@@H](OC2OC(C)C(OC3CC(C)(O)C(O)C(C)O3)C(N(C)C)C2O)[C@@H](CC=O)C[C@@H](C)[C@@H](OC2CCC(N(C)C)C(C)O2)/C=C/C=C/C[C@@H](C)OC(=O)C[C@H]1O (some centres undefined)
inactive: fluorescence slope change [5] 23.5% | inhibition [6] 5.19%

Cc1cc(C)c2c(c1)/C(=N/O)CCN2
inactive: outcome [1] | outcome [2] | outcome [3] | outcome [4]

CN(C)c1nc(NCc2ccccc2)nc(N/N=C/c2cc([N+](=O)[O-])ccc2O)n1
inactive: outcome [1] | outcome [2] | outcome [3] | outcome [4]

CCCCCC(C)C(C)c1cc(O)c2c(c1)OC(C)(C)C/C2=C\c1ccncc1 (centres undefined)
inactive: outcome [1] | outcome [2] | outcome [3] | outcome [4]

O=C(Cc1ccc[n+]([O-])c1)Nc1cccc(-c2cccc(-c3nc4ccc(F)cc4[nH]3)c2)c1
inactive: outcome [1] | outcome [2] | outcome [3] | outcome [4]

C=CC[C@@H](C[C@H](O)[C@H](Cc1ccccc1)NC(=O)c1ccc(-c2cccnn2)cc1)C(=O)NC1CCCCC1
inactive: outcome [1] | outcome [2] | outcome [3] | outcome [4]

CCOc1cc(/C=C/c2nc3ccccc3c(=O)[nH]2)cc(Cl)c1O
inactive: outcome [1] | outcome [2] | outcome [3] | outcome [4]

Oc1ccc2ccccc2c1/C=N/Nc1nc(Nc2ccccc2)nc(N2CCOCC2)n1
inactive: outcome [1] | outcome [2] | outcome [3] | outcome [4]

Oc1ccc2ccccc2c1/C=N/Nc1nc(Nc2ccccc2)nc(Nc2ccccc2)n1
inactive: outcome [1] | outcome [2] | outcome [3] | outcome [4]

Nc1c2c(nc3ccccc13)/C(=C/c1ccc(O)cc1)CCC2
inactive: outcome [1] | outcome [2] | outcome [3] | outcome [4]

COc1ccc(C2=[N+]([O-])c3ccccc3C2=O)cc1
inactive: outcome [1] | outcome [2] | outcome [3] | outcome [4]
